These assays gave more results; the selection is not random.

This passage reports AbsAC35 results from ChEMBL document CHEMBL1201862, “PubChem BioAssay data set” (2004).

This experiment addresses Acyl-homoserine lactone acylase PvdQ (Pseudomonas aeruginosa (strain LESB58)) (UniProt Q9I194). Kind of experiment: Pseudomonas aeruginosa growth inhibition with EDDHA – absorbance, plate reader, cherry-picks, dose response (AID 602389). It counts as functional.
`COc1ccc(C2=C(C=O)Cc3ccccc3O2)cc1`: the AbsAC35 was 210 µM (active).

On to `C=CCOC(=O)c1ccc(-n2cnc(C)n2)nc1`, for which the AbsAC35 is 89.1 µM (active).

As to `N#Cc1cc(-c2ccccc2)cnc1Cl`, the AbsAC35 was 74.1 µM (active).

On to `N#CN(Cc1ccccc1)Cc1ccccc1`, for which the AbsAC35 is 477 µM (active).

Consider `C#CCSc1ncc(-c2ccccc2)cn1`, for which the AbsAC35 was 214 µM (active).
